About 83,000 compounds went through this panel and 20% of them were active in at least one assay; those are over-represented in the sample as a whole.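 Step 1: grow cells in 96-well plates. Step 2: add test compound at a single concentration. Step 3: incubate 48 h. Step 4: record percent growth.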 A number with no mark means an inactive call. Active and inactive are the calls of the source. Rule for the calls: active = growth percent below 10; inactive = the rest.

Assay in all cases: NCI-60 one-dose screen, 48 h (100 = growth as untreated, 0 = no growth, -100 = all killed)
Experiment [1] has as its system SK-MEL-2 melanoma. Particulars: 10 µM.
Experiment [2] has as its system EKVX NSCLC. Particulars: 10 µM.
Experiment [3] concerns SN12C renal. Particulars: 10 µM.
Experiment [4] has as its system UO-31 renal. Particulars: 10 µM.
Experiment [5] deals with TK-10 renal. Particulars: 10 µM unless noted.
The subject of experiment [6] is ACHN renal. Particulars: 10 µM.
Experiment [7] relates to A498 renal. To be noted: 10 µM.
The test system of experiment [8] is CCRF-CEM leukemia. Particulars: 10 µM.
Experiment [9] has as its system MOLT-4 leukemia. Particulars: 10 µM.
Experiment [10] concerns SR leukemia. Particulars: 10 µM.
Experiment [11] has as its system RPMI-8226 leukemia. To be noted: 10 µM.
The subject of experiment [12] is OVCAR-8 ovarian. To be noted: 10 µM.
Experiment [13] relates to OVCAR-5 ovarian. Particulars: 10 µM.
In experiment [14] the test system is OVCAR-4 ovarian. Particulars: 10 µM.
In experiment [15] the test system is SK-OV-3 ovarian. To be noted: 10 µM.
In experiment [16] the test system is IGROV1 ovarian. To be noted: 10 µM.
For experiment [17], the system named is OVCAR-3 ovarian. To be noted: 10 µM.
The test system of experiment [18] is HS 578T breast. To be noted: 10 µM.
Experiment [19] relates to NCI/ADR-RES ovarian. To be noted: 10 µM.
Experiment [20] deals with CAKI-1 renal. Particulars: 10 µM.

Regarding `CCOc1ccc(/C=C/C(=O)c2ccccc2)cc1`, the growth is 91.9% in experiment [1]; 107% in experiment [2]; 95.7% in [3]; 84% in [4]; 97.6% in experiment [5]; 108% in [6]. Further, the growth in experiment [7] is 88.8%; in experiment [8], 55.9%; in experiment [9], 77.6%; in [10] it was 40.6%; in experiment [11] it was 9.27% (active); in experiment [12] it was 95.6%. The growth in [13] is 106%; in [14] it was 102%; in [15], 103%; in [16], 74.8%; in experiment [17], 93.7%; in experiment [18] it was 120%. For the same compound, the growth in experiment [19] is 105%.
As for `O=C(CCl)Nc1ccc2c(c1)C(=O)c1ccc(NC(=O)CCl)cc1C2=O`, the growth in experiment [1] was -38.8% (active); in experiment [2], -15.2% (active); in experiment [3], -49.5% (active); in [4], -95.5% (active); in experiment [5], 3% (active); in [6] it was -65.7% (active). The growth in experiment [7] is 12.4%; in experiment [8], -46.9% (active); in experiment [9] it was -31.8% (active); in experiment [10], -27.1% (active); in experiment [12] it was -23% (active); in [14], -43% (active). Moreover, the growth was -9.68% (active) in experiment [15]; -62.1% (active) in [16]; -93.2% (active) in experiment [17]; 6.19% (active) in [18]; -53.8% (active) in experiment [19].
Turning to `O=C(CCNNC(=O)c1ccncc1)NCc1ccccc1`, the growth was 94.3% in experiment [1]; 106% in experiment [2]; 97.1% in experiment [3]; 91.3% in experiment [4]; 133% in [5]; 93% in [6]. Also, the growth was 110% in experiment [7]; 5.43% (active) in [8]; 99% in experiment [9]; 87.2% in [11]; 100% in [12]; 105% in [13]. Also, the growth in experiment [14] is 96.3%; in experiment [15], 104%; in [16], 92.3%; in experiment [17], 102%; in [19] it was 96.5%.
Take `Nc1ccc(CC(=O)O)c(N)c1`: the growth is 113% in experiment [1]; 101% in experiment [2]; 102% in [3]; 89% in experiment [4]; 105% in [5]; 104% in [6]. The growth was 62.8% in experiment [7]; -27.4% (active) in [8]; 101% in [9]; 95.2% in experiment [10]; 104% in experiment [11]; 106% in experiment [12]. Moreover, the growth in [13] was 96.1%; in experiment [14], 98.6%; in experiment [15], 93%; in [16], 106%; in experiment [17], 97.2%; in experiment [18] it was 96.7%. In experiment [19], the growth is 96.5%.
Regarding `CO[C@H]1C[C@@H]2CC[C@@H](C)[C@@](O)(O2)C(=O)C(=O)N2CCCC[C@H]2C(=O)O[C@H]([C@H](C)C[C@@H]2CC[C@@H](O)[C@H](OC)C2)CC(=O)[C@H](C)C=C(C)[C@@H](O)[C@@H](OC)C(=O)[C@H](C)C[C@H](C)/C=C/C=C/C=C1C`, the growth is 75.8% in experiment [1]; 36.5% in experiment [2]; 74.2% in experiment [3]; 26.3% in experiment [4]; 71.7% in experiment [5]; 59.3% in experiment [6]. Besides, the growth in experiment [20] was 52.2%; in experiment [8], 30.6%; in [9], 37.4%; in experiment [10], 23.7%; in experiment [11] it was 23.8%; in experiment [13], -6.29% (active). For the same compound, the growth is 33.3% in [14]; 45.1% in experiment [15]; 11.9% in experiment [16]; 55.1% in [17]; -10.4% (active) in experiment [19].
Turning to `Oc1ccccc1-c1nnco1`, the growth in [1] was 96.4%; in [2], 107%; in [3], 83.2%; in [4], 55%; in [5] it was 95.4%; in experiment [6], 83%. The growth in experiment [7] was 75.9%; in [8], 89%; in experiment [9] it was 90.1%; in experiment [10], 90.4%; in experiment [11], 86.8%; in experiment [12], 98.9%. Besides, the growth in [13] is 107%; in [14] it was 83.1%; in experiment [15] it was 91.1%; in experiment [16] it was 86.3%; in [17] it was 101%; in [18], 45.1%. Further, the growth in experiment [19] was 93.1%.
Take `CN(C)c1ccc2oc(=O)c3ccccc3c2c1`: the growth in [1] is 106%; in [2], 50.4%; in experiment [3] it was 89.2%; in experiment [4] it was 81%; in [5], 107%; in [6] it was 103%. Further, the growth in [20] was 98.4%; in experiment [8], 110%; in experiment [9] it was 131%; in experiment [11] it was 74.1%; in experiment [12] it was 104%; in experiment [13] it was 91.9%. The growth in experiment [15] is 101%; in experiment [16] it was 95.3%; in experiment [17] it was 103%; in experiment [19] it was 94.9%.
On to `COc1cc2c(cc1O)CC[C@@H]1C2CC[C@@]2(C)C1CC[C@@H]2O` (some centres undefined), for which the growth is 71.1% in experiment [1]; 37.9% in experiment [2]; 53.2% in experiment [3]; 41.8% in experiment [4]; 63% in experiment [5]; 61.9% in experiment [6]. Besides, the growth was 33.7% in experiment [20]; 8.85% (active) in [8]; 15.1% in experiment [10]; 0% (active) in [11]; -41.5% (active) in [13]; 65.2% in experiment [14]. In addition, the growth in experiment [15] was 24.1%; in experiment [16], 25.3%; in experiment [17], 4.72% (active); in [19] it was -70.7% (active).
`COc1ccccc1NC(=O)c1cc2cc(Br)ccc2cc1O`: the growth in [1] is -31.5% (active); in [2], 22.4%; in experiment [3], 9.1% (active); in experiment [4], -3.91% (active); in experiment [5], 39.8%; in experiment [6], -6% (active). In addition, the growth in experiment [7] was 18.2%; in experiment [8], -4.98% (active); in experiment [9], -0.261% (active); in experiment [10], -5.13% (active); in [11] it was -29.6% (active); in experiment [12], 9.55% (active). In addition, the growth in experiment [13] was 104%; in experiment [14], 18.7%; in [15] it was 1.19% (active); in [16], -46% (active); in experiment [17] it was 4.13% (active); in experiment [18], 6.12% (active). Besides, in experiment [19], the growth was 5.05% (active).

Values taken from PubChem BioAssay (NCI).
